A short description of experiment [1]: qHTS assay to identify aromatase inhibitors - cell viability counter screen (AID 743084;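 note: cells stimulated with testosterone during compound exposure; nearly all actives have a fitted effect of over 55% in size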). (In qHTS, concentration-response curves come from the screen itself.)
Experiment [2] deals with Aryl hydrocarbon receptor (Homo sapiens) (UniProt P35869). Nature of the experiment: qHTS assay to identify small molecule that activate the aryl hydrocarbon receptor (AhR) signaling pathway (AID 743085).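 For activation: HG2L7.5c1 human HepG2 liver cells with stably integrated DRE-driven firefly reporter; series mostly up to about 70 µM.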 Note: nearly all actives have a fitted effect of over 15% in size. Note: potency is the fitted concentration of half-maximal effect. The method, boiled down:
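Steps: seed HepG2-AhR-luc cells; allow 5 h at 37C; pin-transfer test compound or vehicle; incubate 24 h at 37C; add viability dye (30 min, 37C) and read fluorescence; add luciferase substrate (30 min, RT) and read luminescence.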

Experiment [3] is described as follows: qHTS assay to identify small molecule that activate the aryl hydrocarbon receptor (AhR) signaling pathway - cell viability counter screen (AID 743086).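 Note: HepG2 liver cells carrying the AhR DRE luciferase reporter; series mostly up to about 70 µM; nearly all actives have a fitted effect of over 45% in size.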 The method, boiled down:
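Cytotoxicity counter screen: CellTiter-Fluor signal (30 min, 37 C) in 4000 HepG2 cells/well carrying the DRE-luciferase reporter, following 24 h compound exposure at 37 C.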

Experiment [4] concerns the target Peroxisome proliferator-activated receptor gamma (Homo sapiens) (UniProt P37231). Put plainly: qHTS assay to identify small molecule agonists of the peroxisome proliferator-activated receptor gamma (PPARg) signaling pathway (AID 743094; active = well fitted activation curve with a large enough effect in the signal ratio in the repeat runs, not every such curve was filed as active; the % refers to the signal ratio). The method, boiled down: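 Beta-lactamase FRET fluorescence was the read-out after a 1 h room-temperature substrate step, following 17 h compound treatment at 37C of HEK293H cells expressing a UAS-driven bla reporter responsive to PPARg.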

For experiment [5] the target is unchanged. Put plainly: qHTS assay to identify small molecule antagonists of the peroxisome proliferator-activated receptor gamma (PPARg) signaling pathway (AID 743191; calls by dose curve; note: series mostly up to about 63 µM; nearly all actives have a fitted effect of over 30% in size). The method, boiled down:
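Beta-lactamase reporter under UAS control in HEK293H PPARg-bla cells; compound treatment 17 h at 37C. Read-out: fluorescence intensity after 1 h room-temperature incubation with LiveBLAzer B/G FRET substrate.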

A short description of experiment [6]: qHTS assay to identify small molecule antagonists of the peroxisome proliferator-activated receptor gamma (PPARg) signaling pathway - cell viability counter screen (AID 743194). Note: nearly all actives have a fitted effect of over 55% in size. The method, boiled down:
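Viability was measured as CellTiter-Glo luminescence in GeneBLAzer PPARg UAS-bla HEK293H cells. These cells had been exposed 17 h at 37 C to compounds together with rosiglitazone at 50 nM final, with the beta-lactamase readout taken in the same wells.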

Experiment [7] can be described thus: qHTS assay for small molecule agonists of the antioxidant response element (ARE) signaling pathway - cell viability counter screen (AID 743203; calls by dose curve; note: nearly all actives have a fitted effect of over 55% in size). The method, boiled down:
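HepG2 cells carrying ARE-driven beta-lactamase; 2,000 cells/well; 5 hrs plating; compound pinned from DMSO; 16 hrs 37C/5% CO2; CellTiter-Glo added; 30 min RT; luminescence.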

The nature of experiment [8]: qHTS assay for small molecule activators of the heat shock response signaling pathway - cell viability counter screen (AID 743209). Note: nearly all actives have a fitted effect of over 50% in size. The method, boiled down:
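Luminescence from CellTiter-Glo, added after the beta-lactamase FRET read, gave the viability signal. Cells were HSE-bla HeLa treated with DMSO-dissolved compounds for 5 h at 37 C following overnight plating.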

A short description of experiment [9]: qHTS assay for small molecule activators of the heat shock response signaling pathway (AID 743210; active = well fitted activation curve with a large enough effect in the signal ratio in the repeat runs, with a control signal flat, not every such curve was filed as active; the % refers to the signal ratio;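 note: HeLa cells with beta-lactamase reporter driven by heat shock elements; series mostly up to about 63 µM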). The gist of the method: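 HeLa HSE-bla cells, overnight plating; cpd in DMSO 5 h, 37 C; LiveBLAzer B/G FRET substrate 2.5 h RT; fluorescence intensity read.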
Experiment [10] is described as follows: qHTS assay to identify small molecule agonists of the peroxisome proliferator-activated receptor delta (PPARd) signaling pathway - cell viability counter screen (AID 743211). Note: nearly all actives have a fitted effect of over 55% in size. The method, boiled down: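 Viability of GeneBLAzer PPARd UAS-bla HEK293H cells was assessed after 17 h compound incubation at 37C, using CellTiter-Glo reagent added after the reporter read and luminescence recorded 30 min later.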

Experiment [11] deals with Peroxisome proliferator-activated receptor delta (Homo sapiens) (UniProt Q03181). Put plainly: qHTS assay to identify small molecule agonists of the peroxisome proliferator-activated receptor delta (PPARd) signaling pathway (AID 743212; calls by dose curve). The method, boiled down:
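HEK293H PPARd-bla cells; 5 h preincubation 37 C/5% CO2; compound (DMSO) 37 C; LiveBLAzer B/G FRET substrate 2 h RT; fluorescence intensity.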

A short description of experiment [12]: qHTS assay to identify small molecule antagonists of the peroxisome proliferator-activated receptor delta (PPARd) signaling pathway - cell viability counter screen (AID 743213). Note: nearly all actives have a fitted effect of over 50% in size. The gist of the method: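 Luminescence from CellTiter-Glo, added after the bla read and incubated 30 min at room temperature, gives viability of HEK293H PPARd-bla cells exposed to compounds for 17 h at 37 C with 300 nM L165041.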

Experiment [13] concerns the target Peroxisome proliferator-activated receptor delta (Homo sapiens) (UniProt Q03181). Nature of the experiment: qHTS assay to identify small molecule antagonists of the peroxisome proliferator-activated receptor delta (PPARd) signaling pathway (AID 743215; active = well fitted inhibition curve with a large enough effect in the signal ratio in the repeat runs, not every such curve was filed as active; the % refers to the signal ratio;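 note: cells stimulated with agonist L165041 at 300 nM final during compound exposure; series mostly up to about 62 µM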). The method, boiled down: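 Read-out is beta-lactamase FRET fluorescence, measured 2 h after substrate addition at room temperature. Beforehand, UAS-bla HEK293H cells carrying the PPARd reporter were exposed to compounds with L165041 at 300 nM final for 17 h at 37 C.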

Experiment [14] is described as follows: qHTS assay to identify small molecule agonists of the farnesoid-X-receptor (FXR) signaling pathway - cell viability counter screen (AID 743218). Note: nearly all actives have a fitted effect of over 45% in size. The gist of the method: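 HEK 293T FXR-bla cells; 5 h pre-incubation, 16 h compound exposure at 37 C; LiveBLAzer substrate 2 h RT, then CellTiter-Glo 30 min RT, luminescence.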
Experiment [15] can be described thus: qHTS assay to identify small molecule antagonists of the farnesoid-X-receptor (FXR) signaling pathway - cell viability counter screen (AID 743221; active = well fitted cell-killing curve with a large enough effect in the repeat runs, not every such curve was filed as active; note: nearly all actives have a fitted effect of over 50% in size). The gist of the method:
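Quantitative HTS of the Tox21 10K library run in parallel with the beta-lactamase reporter read. HEK 293T cells carrying a UAS-driven bla reporter got compound and 50 uM CDCA (final) for 16 h; ATP-based luminescence followed.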

Experiment [16] has as its target Vitamin D3 receptor (Homo sapiens) (UniProt P11473). Put plainly: qHTS assay to identify small molecule agonists of the vitamin D receptor (VDR) signaling pathway (AID 743222; calls by dose curve). The gist of the method:
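VDR-bla cells, 2,000/well; 4 h preincubation 37C; cpd (DMSO) 16 h; LiveBLAzer B/G substrate 2 h RT; fluorescence intensity read.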

Experiment [17] in a line: qHTS assay for small molecule agonists of the antioxidant response element (ARE) signaling pathway (AID 743202; active = well fitted activation curve with a large enough effect in the signal ratio in the repeat runs, not every such curve was filed as active; the % refers to the signal ratio; note: potency is the fitted concentration of half-maximal effect). The gist of the method:
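Quantitative high-throughput format in HepG2 cells bearing an integrated ARE-beta-lactamase reporter. Compound exposure lasted 16 h at 37 C, and fluorescence was read 2 h after adding LiveBLAzer B/G substrate at room temperature.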

The target in experiment [18] is Bile acid receptor (Homo sapiens) (UniProt Q96RI1). Put plainly: qHTS assay to identify small molecule antagonists of the farnesoid-X-receptor (FXR) signaling pathway (AID 743217; active = well fitted inhibition curve with a large enough effect in the signal ratio in the repeat runs, not every such curve was filed as active; the % refers to the signal ratio). The method, boiled down:
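HEK 293T FXR-UAS-bla, 5000 cells/well; compound + CDCA 50 uM final; 16 h, 37 °C; B/G FRET substrate 2 h RT; fluorescence.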

Experiment [19] shares this target. Put plainly: qHTS assay to identify small molecule agonists of the farnesoid-X-receptor (FXR) signaling pathway (AID 743220; active = well fitted activation curve with a large enough effect in the signal ratio in the repeat runs, not every such curve was filed as active; the % refers to the signal ratio). The method, boiled down:
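Beta-lactamase reporter under UAS control in GeneBLAzer FXR HEK 293T cells (5000/well) measured with LiveBLAzer FRET substrate after 2 h at room temperature. Compound exposure lasted 16 h at 37C.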

The target of experiment [20] is Vitamin D3 receptor (Homo sapiens) (UniProt P11473). Nature of the experiment: qHTS assay to identify small molecule antagonists of the vitamin D receptor (VDR) signaling pathway (AID 743223; active = well fitted inhibition curve with a large enough effect in the signal ratio in the repeat runs, not every such curve was filed as active; the % refers to the signal ratio). The method, boiled down: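 Fluorescence from LiveBLAzer B/G FRET substrate, read after 2 h at room temperature, reflects beta-lactamase reporter activity in VDR-bla cells treated 16 h at 37C with compounds and agonist 1alpha,25-dihydroxyvitamin D3 (3 nM final).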
Sequence of Vitamin D3 receptor (Homo sapiens) (P11473 whole entry, looked up): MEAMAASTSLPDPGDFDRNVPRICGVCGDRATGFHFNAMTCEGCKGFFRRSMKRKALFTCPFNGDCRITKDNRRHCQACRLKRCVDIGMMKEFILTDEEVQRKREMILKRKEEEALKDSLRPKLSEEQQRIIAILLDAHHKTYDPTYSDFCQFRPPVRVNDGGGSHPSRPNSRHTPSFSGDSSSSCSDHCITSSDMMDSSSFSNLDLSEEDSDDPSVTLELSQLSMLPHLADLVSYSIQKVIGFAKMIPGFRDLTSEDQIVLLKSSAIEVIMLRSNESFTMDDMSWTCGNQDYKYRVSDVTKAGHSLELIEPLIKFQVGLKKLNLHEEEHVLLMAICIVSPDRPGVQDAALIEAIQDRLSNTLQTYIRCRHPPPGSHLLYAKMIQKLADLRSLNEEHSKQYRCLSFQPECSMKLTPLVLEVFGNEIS

Several values for one entry are separate records, joined by “and”; a condition that tells them apart may be missing. Identical values can stand only once. Results filed as inconclusive are left out. Activity calls are given as the source filed them. Unless noted, calls come from the whole dose curve; as a rule, active = well fitted curve in the direction sought with a large enough effect in the repeat runs; inconclusive = weak or mixed curves; inactive = no such curve, though single readings can be large; an effect the other way counts as inactive or inconclusive.

Sequence of Peroxisome proliferator-activated receptor gamma (Homo sapiens) (P37231 whole entry, looked up): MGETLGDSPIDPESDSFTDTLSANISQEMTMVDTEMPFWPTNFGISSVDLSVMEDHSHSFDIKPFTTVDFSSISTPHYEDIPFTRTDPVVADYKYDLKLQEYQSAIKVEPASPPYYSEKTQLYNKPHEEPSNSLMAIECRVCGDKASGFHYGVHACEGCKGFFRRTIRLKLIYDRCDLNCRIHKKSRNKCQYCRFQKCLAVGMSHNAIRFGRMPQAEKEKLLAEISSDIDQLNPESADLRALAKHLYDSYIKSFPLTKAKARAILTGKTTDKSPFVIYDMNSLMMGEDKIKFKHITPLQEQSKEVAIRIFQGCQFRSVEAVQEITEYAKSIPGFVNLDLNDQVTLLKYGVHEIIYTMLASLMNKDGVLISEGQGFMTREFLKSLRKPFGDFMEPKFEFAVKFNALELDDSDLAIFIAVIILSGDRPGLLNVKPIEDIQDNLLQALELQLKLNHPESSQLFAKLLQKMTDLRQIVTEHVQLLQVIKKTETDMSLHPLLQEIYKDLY
Sequence of Peroxisome proliferator-activated receptor delta (Homo sapiens) (Q03181 whole entry, looked up): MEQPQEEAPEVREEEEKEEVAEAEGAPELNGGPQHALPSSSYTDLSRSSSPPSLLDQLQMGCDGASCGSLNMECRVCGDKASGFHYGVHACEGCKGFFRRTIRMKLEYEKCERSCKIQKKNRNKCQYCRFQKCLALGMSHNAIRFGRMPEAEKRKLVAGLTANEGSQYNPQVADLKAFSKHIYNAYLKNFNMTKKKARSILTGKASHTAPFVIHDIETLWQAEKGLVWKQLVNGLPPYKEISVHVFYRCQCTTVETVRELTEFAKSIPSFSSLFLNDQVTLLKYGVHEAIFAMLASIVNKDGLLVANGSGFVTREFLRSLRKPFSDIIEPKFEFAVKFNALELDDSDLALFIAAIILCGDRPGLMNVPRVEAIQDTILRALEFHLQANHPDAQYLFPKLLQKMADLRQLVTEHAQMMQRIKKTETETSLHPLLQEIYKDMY
Sequence of Bile acid receptor (Homo sapiens) (Q96RI1 whole entry, looked up): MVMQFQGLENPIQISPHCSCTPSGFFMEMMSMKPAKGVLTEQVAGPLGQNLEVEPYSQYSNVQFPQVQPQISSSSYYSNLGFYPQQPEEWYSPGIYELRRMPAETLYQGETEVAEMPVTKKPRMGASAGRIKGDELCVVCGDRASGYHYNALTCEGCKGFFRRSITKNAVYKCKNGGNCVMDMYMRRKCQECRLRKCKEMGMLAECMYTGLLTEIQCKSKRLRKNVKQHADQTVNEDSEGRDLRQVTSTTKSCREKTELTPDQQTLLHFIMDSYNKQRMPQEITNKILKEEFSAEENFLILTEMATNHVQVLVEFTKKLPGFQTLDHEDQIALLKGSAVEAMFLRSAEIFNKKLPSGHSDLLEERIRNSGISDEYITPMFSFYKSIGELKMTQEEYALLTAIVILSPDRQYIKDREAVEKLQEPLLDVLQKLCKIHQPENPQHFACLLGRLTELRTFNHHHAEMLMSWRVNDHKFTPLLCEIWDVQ
Sequence of Aryl hydrocarbon receptor (Homo sapiens) (P35869 whole entry, looked up): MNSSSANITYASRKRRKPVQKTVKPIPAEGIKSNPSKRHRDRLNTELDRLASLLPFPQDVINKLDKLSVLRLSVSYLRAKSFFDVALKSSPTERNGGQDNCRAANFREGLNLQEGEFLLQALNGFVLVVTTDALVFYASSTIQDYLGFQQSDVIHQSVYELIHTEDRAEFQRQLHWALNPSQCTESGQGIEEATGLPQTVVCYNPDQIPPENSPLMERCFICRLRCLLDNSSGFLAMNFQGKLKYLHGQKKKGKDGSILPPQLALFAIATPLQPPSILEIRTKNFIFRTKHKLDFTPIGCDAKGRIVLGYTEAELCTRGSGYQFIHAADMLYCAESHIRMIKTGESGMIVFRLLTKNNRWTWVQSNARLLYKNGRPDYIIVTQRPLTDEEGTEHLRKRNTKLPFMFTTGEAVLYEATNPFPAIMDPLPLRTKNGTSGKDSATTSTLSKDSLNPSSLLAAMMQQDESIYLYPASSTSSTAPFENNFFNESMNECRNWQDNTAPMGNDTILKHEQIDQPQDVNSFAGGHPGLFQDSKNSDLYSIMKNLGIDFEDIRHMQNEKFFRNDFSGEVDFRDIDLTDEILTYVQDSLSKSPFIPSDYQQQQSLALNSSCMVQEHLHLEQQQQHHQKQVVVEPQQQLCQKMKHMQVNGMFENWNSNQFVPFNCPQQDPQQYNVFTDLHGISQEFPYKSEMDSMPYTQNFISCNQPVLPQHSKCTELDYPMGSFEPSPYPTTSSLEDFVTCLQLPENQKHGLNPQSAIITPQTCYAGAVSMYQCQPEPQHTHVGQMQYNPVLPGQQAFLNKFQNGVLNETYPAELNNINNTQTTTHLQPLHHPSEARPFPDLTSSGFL

`Nc1cc(-c2ccncc2)c[nH]c1=O`: the Potency result in experiment [1], in experiment [2], in experiment [3], in [5], in experiment [6] and in [7] was “inactive” throughout. In addition, the Potency result in experiment [8], in [10], in experiment [12], in [14], in [15] and in [16] was “inactive” in each case. The compound was classed as inactive in experiment [4], in [9], in experiment [11] and in [13].

As to `CC1CC(OC(=O)c2ccccc2O)CC(C)(C)C1` (configuration not stated), the Potency result in experiment [1], in [2], in [3], in [5], in experiment [6] and in [17] was “inactive” in each case. Moreover, the Potency result in experiment [7], in [10], in experiment [12], in experiment [14] and in experiment [15] was “inactive” throughout. Moreover, the compound was called inactive in experiment [4], in experiment [11] and in experiment [13].

Regarding `O=C(Cl)c1c(Cl)c(Cl)c(C(=O)Cl)c(Cl)c1Cl`, the Potency result in experiment [1], in experiment [2], in [3], in [5], in [6] and in experiment [17] was “inactive” throughout. Moreover, the Potency result in experiment [7], in [8], in [10], in [12], in experiment [14] and in experiment [15] was “inactive” each time. The compound was called inactive in [4], in [9], in [11], in [13], in experiment [18] and in [19].

In the case of `CC1(C)CC(N=C=O)CC(C)(CN=C=O)C1` (configuration not stated), the Potency entry in experiment [1], in [2], in [3], in [5], in experiment [6] and in [17] was “inactive” each time. The Potency result in experiment [7], in experiment [8], in experiment [10], in experiment [12], in [14] and in experiment [15] was “inactive” in each case. Moreover, the Potency entry in experiment [16] and in [20] was “inactive” each time. The compound was classed as inactive in experiment [4], in experiment [9], in experiment [18] and in [19].

Take `CCc1ccc(O)cc1`: the Potency entry in experiment [1], in experiment [2], in [3], in experiment [5], in experiment [6] and in experiment [17] was “inactive” each time. Further, the Potency result in [7], in experiment [8], in experiment [10], in experiment [12], in [14] and in experiment [15] was “inactive” throughout. Further, the Potency entry in experiment [16] and in experiment [20] was “inactive” each time. The compound was classed as inactive in experiment [4], in experiment [9], in [11] and in experiment [13].

In the case of `CCOC(=O)C1OC1c1ccccc1` (configuration not stated), the Potency entry in experiment [1], in [2], in experiment [3], in experiment [5], in experiment [6] and in experiment [17] was “inactive” throughout. The Potency entry in [7], in [8], in experiment [10], in [12], in experiment [14] and in [15] was “inactive” throughout. Moreover, the Potency result in experiment [16] and in [20] was “inactive” in each case. The call in [4], in experiment [9], in experiment [11] and in experiment [13] was inactive.

With `CCOC(=O)[C@H](CCc1ccccc1)N[C@@H](C)C(=O)N1Cc2ccccc2C[C@H]1C(=O)O`, the Potency entry in experiment [1], in experiment [3], in experiment [5], in experiment [17], in experiment [7] and in [8] was “inactive” in each case. For the same compound, the Potency result in experiment [10], in experiment [12], in [14], in experiment [15], in [16] and in [20] was “inactive” in each case. The Potency in experiment [2] was 6.16 µM (active). The compound was classed as inactive in experiment [4], in experiment [9], in experiment [11], in [13], in experiment [18] and in experiment [19].

On to `CN(C)c1cccc(O)c1`, for which the Potency result in experiment [1], in experiment [3], in [5], in [7], in experiment [8] and in experiment [10] was “inactive” throughout. The Potency entry in [14], in experiment [15], in [16] and in [20] was “inactive” in each case. In addition, the Potency in [2] was 15.6 µM (active) and 30.6 µM (active); in experiment [17], 55.3 µM (active). The compound was classed as inactive in experiment [4], in experiment [9], in [11] and in experiment [13].

Source of the values: PubChem BioAssay (Tox21).
